Compound activity (PubChem)
In the library only some 2.4% were active in any assay of this set; here they are far more common.
STAT1 inh – STAT1 signaling inhibition | NIH 3T3 STAT1-luciferase reporter, IFN-gamma, luminescence | inhibition, % at 5.5 µM | hit rate 0.35% among 200,000 | AID 920;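 active = inhibition above a set limit, the mean inhibition across all tested compounds plus 3 SD, cut at about 34% in these data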;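 note: 0% = IFN-gamma with DMSO and 100% = IFN-gamma with 300 µM nifuroxazide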
STAT3 inh – inhibitors of IL-6 induced STAT3 signaling | U3A cells, IL-6 STAT3-luciferase reporter, luminescence; host cell line lacks STAT1 | inhibition, % at 5.5 µM | hit rate 0.89% among 190,000;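 active = inhibition above the mean inhibition across all screened compounds plus 3 SD, cut at about 44% in these data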;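 note: 0% = DMSO only wells and 100% = 100 µM nifuroxazide control wells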
HSF1 inhib – HSF1 inhibition | activity change, negative = inhibition, % at 7.5 µM (by protocol) | AID 2098 | NIH3T3-HGL HSE-luciferase, MG132-induced, luminescence 8 h; active compounds read low | hit rate 0.77% among 300,000;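 active = more than half of replicate wells show activity change below -50%, luminescence cut by over half; inconclusive = some wells, but at most half, below -50%; inactive = no replicate well below -50%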;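 note: luciferase reports HSF-1 transcriptional activity via heat shock element; 0% = median of DMSO wells and -100% = zero luminescence signal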
C8 TRAIL sens – caspase-8 TRAIL sensitization; NB7+C8 cells + TRAIL, ATPlite viability luminescence; AID 624354; inhibition (viability loss, TRAIL sensitization), % at 10 µM; hit rate 1% among 360,000;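 active = compounds causing at least 50% loss of cell viability in the single-dose screen, relative to plate controls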
PPC-1+TRAIL kill – kills PPC-1 cancer cells in the presence of TRAIL | PPC-1 cells + TRAIL, ATPLite viability luminescence | hit rate 0.41% among 220,000 | cell killing (% activity), % at 4 µM or 5 µM;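 active = cell killing above 50% in the first pass at 4 µM, then a duplicate retest at 5 µM averaging 50% or more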;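 note: plate controls were cells with TRAIL plus DMSO for no effect and medium-only wells lacking cells for full effect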
HSP90 refold inh – HSP90 refolding inhibition in rabbit reticulocyte lysate; inhibition, % at 5.6 µM; luciferase refolding luminescence, 3 h; hit rate 0.91% among 290,000; AID 1789;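 active = inhibition above the screen-wide mean plus 3 SD, computed separately per campaign, cut at about 16% in these data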;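 note: 0% = DMSO wells and 100% = 60 µM geldanamycin wells; inhibitors lower the luminescence because luciferase stays unfolded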
HSP90 confirm – confirmation of HSP90 inhibitors; shares compounds with HSP90 refold inh; rabbit reticulocyte lysate, luciferase refolding luminescence, 3 h; inhibition, % at 5.9 µM; hit rate 64% among 2,300; in the data active = inhibition above about 18%;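 note: 0% = vehicle wells and 100% = reference inhibitor wells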
FLuc counter – blocks native firefly luciferase in HSP90 counter-screen | purified native firefly luciferase, luminescence | hit rate 48% among 2,300 | inhibition, % at 5.9 µM | AID 1847 | shares compounds with HSP90 refold inh;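 active = inhibition above the mean inhibition of all tested sample wells plus 3 SD, cut at about 10% in these data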;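 note: 0% = DMSO with luciferase and 100% = wells lacking luciferase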
Target sequence (P08659 whole entry, looked up): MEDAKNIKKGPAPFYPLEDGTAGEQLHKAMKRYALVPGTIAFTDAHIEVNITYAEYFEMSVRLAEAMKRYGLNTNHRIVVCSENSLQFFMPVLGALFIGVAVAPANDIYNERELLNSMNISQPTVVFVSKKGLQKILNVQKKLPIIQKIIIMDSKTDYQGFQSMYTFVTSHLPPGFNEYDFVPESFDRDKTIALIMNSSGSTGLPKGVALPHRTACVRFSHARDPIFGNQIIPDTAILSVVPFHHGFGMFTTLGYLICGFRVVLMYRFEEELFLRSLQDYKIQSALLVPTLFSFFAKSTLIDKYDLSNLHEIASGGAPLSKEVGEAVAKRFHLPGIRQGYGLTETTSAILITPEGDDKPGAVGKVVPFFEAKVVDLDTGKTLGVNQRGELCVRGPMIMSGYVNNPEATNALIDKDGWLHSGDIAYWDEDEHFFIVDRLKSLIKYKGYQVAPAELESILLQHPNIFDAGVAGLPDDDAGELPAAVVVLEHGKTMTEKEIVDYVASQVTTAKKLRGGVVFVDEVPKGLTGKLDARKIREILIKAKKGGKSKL
* marks the source's active call; other numbers are inactive results; ? = inconclusive; . = not tested or not shown.

SMILES	STAT1 inh	STAT3 inh	HSF1 inhib	C8 TRAIL sens	PPC-1+TRAIL kill	HSP90 refold inh	HSP90 confirm	FLuc counter
COc1cc(/C=N/NS(=O)(=O)c2ccc(C)cc2)ccc1OCc1cccc(C(=O)O)c1	72*	47*	-64*	16	7	46*	1	-10
CCCc1nc2c(=O)n(C)c(=O)nc-2n(C)n1	93*	94*	.	96*	43	75*	83*	85*
O=C(O)c1ccc(N=Nc2c(O)ccc3ncccc23)cc1	.	.	-1	-1	.	54*	54*	20*
CC(C)(C)NC(=O)CN(C(=O)CCC(=O)Nc1nccs1)c1ccc2c(c1)OCCO2	.	.	-5	3	.	1	.	.
C[C@@H](NC(=O)c1ncn2c1c(=O)[nH]c1cccnc12)c1ccccc1	.	.	.	-7	.	.	.	.
C[C@H]1CN([C@@H](C)CO)C(=O)CCCn2nncc2CO[C@H]1CN(C)C(=O)Nc1cccc2ccccc12	.	.	.	-4	.	.	.	.
O=C(c1ccc(S(=O)(=O)N2CCCC2)cc1)N1CCN(S(=O)(=O)c2cccc(F)c2)CC1	.	.	-5	8	.	0	.	.
CCc1ccc(C(=O)Cn2ccsc2=N)cc1	.	.	12	59*	.	21*	11	-8
NC(=O)c1ccc(N=Nc2c(O)c3ccccc3[nH]c2=O)cc1	.	.	-8	.	21	14	12	-15
Cc1ccc(Cl)cc1Nc1nc(-c2sc(NC(=O)c3ccccc3)nc2C)cs1	-10	16	9	.	24	57*	46*	-19
CCOCc1nnc(NC(=O)c2ccco2)s1	-2	-3	-3	3	-14	6	.	.
COc1ccc(NC(=O)N2CCCC(c3nc(-c4ccc(OC)cc4)no3)C2)cc1 (stereo not given)	-13	17	-16	-1	4	21*	-8	-12
O=C(Nc1cccc(C(=O)O)c1)Nc1ccc2c(c1)OCO2	.	.	?	49	.	86*	96*	91*
COc1ccccc1NC(=O)O/N=C(\N)c1ccccc1	.	.	-12	-18	9	17*	-1	-13
O=C(CNC(=O)c1ccccc1Br)N/N=C/c1cc(Br)ccc1O	3	4	-4	43	28	1	.	.
O=C(/C=C/Nc1ccc(Br)cc1F)c1ccccc1	47*	90*	-24	94*	80*	23*	84*	78*
Nc1nc(SCc2ccccc2)c2[nH]cnc2n1	.	.	2	-7	.	0	.	.
Cn1cccc1/C=N/N1CCN(c2ccccc2)CC1	-13	21	-17	0	11	21*	6	-9
Cc1ccc(S(=O)(=O)/N=C(/c2ccccc2)N2CCOCC2)c(C)c1	0	2	-4	-14	6	-3	.	.
Cc1ccc(NC(=O)[C@@H]2O[C@H](CO)[C@@H](O)[C@H]2O)cc1C(F)(F)F	.	.	.	-10	.	.	.	.
Cc1nc(N)sc1-c1csc(N(C)c2ccc(O)cc2)n1	-9	0	0	-6	9	27*	-10	-21
Cc1cccc(C)c1NC(=O)C1(C)CSCC(=O)N1CCc1ccccc1 (stereo not given)	.	.	.	0	.	.	.	.
Cc1ccc(C(=O)Nc2ccc3c(c2)OCCO3)c(C)c1	.	.	-20	87*	.	65*	82*	77*
COCC(C)n1c(C)cc(C(=O)Cn2nc(C(=O)O)c3ccccc3c2=O)c1C (stereo not given)	-10	16	-31	6	11	42*	52*	-11
O=C1CNC(=O)c2cc(Cl)ccc2N1	.	.	.	1	.	.	.	.
SMILES	STAT1 inh	STAT3 inh	HSF1 inhib	C8 TRAIL sens	PPC-1+TRAIL kill	HSP90 refold inh	HSP90 confirm	FLuc counter
CN(C)C1=NC(=O)/C(=C\c2ccccc2)S1	-3	9	3	0	27	38*	-11	-15
CC(C)NC(=O)c1cc2c(s1)CCCC2	5	3	0	4	22	1	.	.
Fc1ccc(-c2ccc3c(c2)C2CC3CCN2Cc2ccc3c(c2)OCO3)cc1 (stereo not given)	.	.	.	9	.	.	.	.
CN(Nc1cccc(Cl)c1)c1cccc(Cl)c1	.	.	.	8	.	.	.	.
CN(C)c1ccc(/C=N/NC(=O)c2ccccn2)cc1	.	.	5	66*	28	24*	62*	47*
CCc1nnc(NC(=O)c2nc(Cl)ccc2Cl)s1	.	.	-7	4	.	-3	.	.
O=C(Nc1ccc(O)cc1)/C(=C\C=C\c1ccccc1)NC(=O)c1ccccc1	.	.	1	-3	5	2	.	.
Cc1cc(-c2csc(NC(=O)c3ccc(S(=O)(=O)N(C)C)cc3)n2)c(C)n1-c1ccccc1	6	12	-15	-3	11	22*	41*	-2
COc1ccc(N2CCC(CNC(=S)Nc3cccc(OC)c3)C2)cc1 (stereo not given)	0	8	-5	.	14	18*	0	-10
Cc1ccccc1CN1C[C@H]2CON(C)[C@H]2C[C@H]1c1cccc(Br)c1	.	.	.	1	.	.	.	.
Cc1cc(C)cc(C(=O)Nc2ccncc2)c1	.	.	-2	-9	.	3	.	.
NNC(=O)CNC(c1ccccc1)c1cc(Br)ccc1N (stereo not given)	.	.	10	1	12	58*	-2	-5
CN1N=C2c3ccccc3CCC2C1c1ccc(Cl)cc1 (stereo not given)	.	.	-34	-8	18	23*	34*	16*
CC(=O)Nc1nc(COc2ccc3ccccc3c2)cs1	-19	4	23	5	22	-5	.	.
Cn1cnnc1SCC(=O)Nc1sc2c(c1C(N)=O)CCC2	5	-3	1	-5	-18	22*	5	-6
COC(=O)c1ccc2nc(NC(=O)C3CCCCC3)sc2c1	-26	-2	-8	2	5	18*	35*	-17
COC(=O)C1=C(C)N(Cc2ccccc2)C(=NCC(C)C)N[C@H]1c1cccc(F)c1	.	.	.	15	.	.	.	.
CC(C)c1ccccc1OCC(=O)NCC(c1cccs1)N1CCOCC1 (stereo not given)	1	11	-3	-8	19	24*	0	-5
Cc1nnc(N/N=C/c2c(Cl)cccc2Cl)n1N	-8	17	17	-3	16	19*	-7	-11
O=C1OCCC1Sc1nnc(-c2ccccc2)o1 (stereo not given)	4	4	1	9	-22	1	.	.
COc1ccc(N/C=C\C(=O)c2ccc3ccccc3c2)cc1	.	.	5	23	.	9	.	.
